The record followed here is PubChem BioAssay (NCATS).

Inconclusive results are not listed. Active and inactive are the calls of the source. The call rests on the fitted dose curve; in most records, active means well fitted curve in the direction sought with a large enough effect; inconclusive means small, poorly fitted or top-dose-only effect, or another doubt; inactive means no such curve, though single readings can be large; an effect the other way counts as inactive or inconclusive.

The nature of test [1]: Quantitative High-Throughput drug screen in 47 multiple myeloma cell lines against the NCATS MIPE library collection: Karpas620_DSMZ cell viability assay (AID 1918959). Further: nearly all actives have a fitted effect of over 30% in size. The gist of the method: (§1)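 Luminescent ATP measurement with CellTiter-Glo gives viability, scaled between DMSO-only wells (100%) and media-only wells (0%). Cells, 500 per well, faced library compounds for 48 hours at 37C.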

Test [2] is described as follows: Quantitative High-Throughput drug screen in 47 multiple myeloma cell lines against the NCATS MIPE library collection: KMM1_JCRB cell viability assay (AID 1918960). Further: nearly all actives have a fitted effect of over 30% in size. The gist of the method: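 Myeloma cells at 500 per well in 1536-well format treated with MIPE 4.0 library by pin transfer for 48 h at 37C, 5% CO2. Viability from ATP luminescence (CellTiter-Glo), normalized to DMSO (100%) and media-only (0%) wells.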

Test [3] can be described thus: Quantitative High-Throughput drug screen in 47 multiple myeloma cell lines against the NCATS MIPE library collection: Karpas417_ECACC cell viability assay (AID 1918961). The note with it: Karpas417 myeloma viability, CellTiter-Glo ATP luminescence, 48 h; viability (% of DMSO): at 45.8 µM (top of the series). The gist of the method:
(§2)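 Steps: seed 500 cells per well; pin-transfer MIPE 4.0 library; incubate 48 h at 37C, 5% CO2, humidified; add CellTiter-Glo, 5 min room temperature; read luminescence.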
Background: Cellular ATP, detected with luciferase, serves as a proxy for viable cell number.

Test [4] in a line: Quantitative High-Throughput drug screen in 47 multiple myeloma cell lines against the NCATS MIPE library collection: JIM3_ECACC cell viability assay (AID 1918963; further: nearly all actives have a fitted effect of over 35% in size). The gist of the method:
as §1

A short description of test [5]: Quantitative High-Throughput drug screen in 47 multiple myeloma cell lines against the NCATS MIPE library collection: JIM1_ECACC cell viability assay (AID 1918964). A digest of the protocol: (§3)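 CellTiter-Glo luminescence (ATP) after 48 h compound exposure, 37C/5% CO2; 500 cells/well; MIPE 4.0 approved/investigational drugs pinned in; DMSO = 100%, media only = 0% viability.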

Test [6] can be described thus: Quantitative High-Throughput drug screen in 47 multiple myeloma cell lines against the NCATS MIPE library collection: INA6_PLB cell viability assay (AID 1918965; further: nearly all actives have a fitted effect of over 55% in size). A digest of the protocol: as §2
A short description of test [7]: Quantitative High-Throughput drug screen in 47 multiple myeloma cell lines against the NCATS MIPE library collection: H1112_PLB cell viability assay (AID 1918967; further: nearly all actives have a fitted effect of over 30% in size). A digest of the protocol: as §3
A short description of test [8]: Quantitative High-Throughput drug screen in 47 multiple myeloma cell lines against the NCATS MIPE library collection: Karpas25_ECACC cell viability assay (AID 1918968; further: nearly all actives have a fitted effect of over 35% in size). The gist of the method:
as §3

Test [9] is described as follows: Quantitative High-Throughput drug screen in 47 multiple myeloma cell lines against the NCATS MIPE library collection: KMS12BM_JCRB cell viability assay (AID 1918971). Further: nearly all actives have a fitted effect of over 35% in size. The gist of the method:
(§4)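 Inhibition of cell viability is measured here. Each line was plated at 500 cells per well, treated with MIPE 4.0 drugs, kept 48 hours at 37C, then assayed for ATP content by CellTiter-Glo luminescence.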

A short description of test [10]: Quantitative High-Throughput drug screen in 47 multiple myeloma cell lines against the NCATS MIPE library collection: KMS20_JCRB cell viability assay (AID 1918973). Further: nearly all actives have a fitted effect of over 45% in size. A digest of the protocol: as §3
Test [11] in a line: Quantitative High-Throughput drug screen in 47 multiple myeloma cell lines against the NCATS MIPE library collection: KMS26_JCRB cell viability assay (AID 1918975). Further: nearly all actives have a fitted effect of over 45% in size. A digest of the protocol:
as §4

Test [12] in a line: Quantitative High-Throughput drug screen in 47 multiple myeloma cell lines against the NCATS MIPE library collection: NCIH929_DSMZ cell viability assay (AID 1918978). Further: nearly all actives have a fitted effect of over 35% in size. A digest of the protocol: (§5)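 Inhibition of viability over 48 h was scored by ATP content (CellTiter-Glo) in 500-cell wells. Zero and full viability were defined by media-only and DMSO-only wells.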
Test [13] is described as follows: Quantitative High-Throughput drug screen in 47 multiple myeloma cell lines against the NCATS MIPE library collection: KHM11_PLB cell viability assay (AID 1918962). Further: nearly all actives have a fitted effect of over 35% in size. The gist of the method: as §1
The nature of test [14]: Quantitative High-Throughput drug screen in 47 multiple myeloma cell lines against the NCATS MIPE library collection: JJN3_DSMZ cell viability assay (AID 1918966; further: nearly all actives have a fitted effect of over 50% in size). A digest of the protocol:
as §3

The nature of test [15]: Quantitative High-Throughput drug screen in 47 multiple myeloma cell lines against the NCATS MIPE library collection: KMS12PE_JCRB cell viability assay (AID 1918972). Further: nearly all actives have a fitted effect of over 30% in size. A digest of the protocol:
as §2

Test [16] can be described thus: Quantitative High-Throughput drug screen in 47 multiple myeloma cell lines against the NCATS MIPE library collection: KMS21BM_JCRB cell viability assay (AID 1918974). Conditions: ATP luminescence, 48 h; viability: at 45.8 µM (top of the series). The gist of the method:
as §3

Test [17] in a line: Quantitative High-Throughput drug screen in 47 multiple myeloma cell lines against the NCATS MIPE library collection: MMM1_PLB cell viability assay (AID 1918976). Further: nearly all actives have a fitted effect of over 35% in size. A digest of the protocol: as §5
Test [18] can be described thus: Quantitative High-Throughput drug screen in 47 multiple myeloma cell lines against the NCATS MIPE library collection: MOLP8_DSMZ cell viability assay (AID 1918977). Further: nearly all actives have a fitted effect of over 45% in size. A digest of the protocol:
as §5

A short description of test [19]: Quantitative High-Throughput drug screen in 47 multiple myeloma cell lines against the NCATS MIPE library collection: KMS27_JCRB cell viability assay (AID 1918970). Further: nearly all actives have a fitted effect of over 30% in size. The note with it: KMS27 myeloma cells, CellTiter-Glo ATP viability, 48 h; viability (% of DMSO): at 45.8 µM (top of the series). A digest of the protocol:
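Each line is seeded at 500 cells per well and treated with library compounds for 48 hours under 37 °C, 5% CO2. CellTiter-Glo is then added for 5 min at room temperature before median relative luminescence is recorded.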

Test [20] in a line: Quantitative High-Throughput drug screen in 47 multiple myeloma cell lines against the NCATS MIPE library collection: OCIMY1_PLB cell viability assay (AID 1918979). Further: nearly all actives have a fitted effect of over 35% in size. A digest of the protocol: as §5
Potency means the concentration at half of the fitted maximal effect.

For the compound `C[C@H]1COc2c(N3CCN(C)CC3)c(F)cc3c(=O)c(C(=O)O)cn1c23`, the Potency entry in test [1], in test [2], in test [3], in [4], in [5] and in test [6] was “inactive” throughout. Moreover, the Potency entry in test [7], in [8], in [9], in test [10], in [11] and in test [12] was “inactive” throughout.
On to `NC(=O)Nc1cc(-c2ccc(CN3CCOCC3)cc2)sc1C(N)=O`, for which the Potency in [1] was 6.62 µM (active); in [2] it was 4.18 µM (active); in [3] it was 83.3 nM (active); in test [13] it was 935 nM (active); in test [4] it was 4.69 µM (active); in [5], 1.48 µM (active). The Potency in test [6] was 1.05 µM (active); in [14], 1.18 µM (active); in [7], 5.26 µM (active); in test [8], 1.32 µM (active); in [9], 20.9 µM (active); in [15], 1.18 µM (active). In addition, the Potency was 2.64 µM (active) in test [10]; 1.32 µM (active) in [16]; 23.5 µM (active) in test [11]; 6.62 µM (active) in test [17]; 14.8 µM (active) in test [18].
Consider `O=C(O)C(=O)Nc1cccc(C2=NN=N[N]2)c1`, for which the Potency result in test [1], in test [2], in [3], in test [4], in test [6] and in [7] was “inactive” throughout. Further, the Potency entry in test [8], in test [19], in test [9], in test [15], in test [18] and in test [12] was “inactive” throughout.
`C=CCNc1c(O)cc2c(O)c1C[C@@H](C)C[C@H](OC)[C@@H](O)[C@@H](C)C=C(C)[C@H](OC(N)=O)[C@@H](OC)C=CC=C(C)C(=O)N2`: the Potency is 1.18 µM (active) in test [1]; 0.372 µM (active) in [2]; 74.3 nM (active) in test [3]; 264 nM (active) in test [13]; 0.59 µM (active) in [4]; 0.209 µM (active) in test [5]. Also, the Potency in test [6] was 0.187 µM (active); in test [14] it was 0.296 µM (active); in test [8], 0.469 µM (active); in test [19], 148 nM (active); in [9], 0.332 µM (active); in test [15] it was 0.105 µM (active). The Potency is 0.372 µM (active) in test [10]; 1.32 µM (active) in [11]; 8.33 µM (active) in [17]; 0.332 µM (active) in [18]; 418 nM (active) in test [12]; 1.48 µM (active) in test [20].
On to `COc1cc(C=CC(=O)CC(=O)C=Cc2ccc(O)c(OC)c2)ccc1O`, for which the Potency is 3.4 µM (active) in test [1]; 4.81 µM (active) in test [2]; 4810 nM (active) in [3]; 4.81 µM (active) in test [4]; 3.4 µM (active) in test [5]; 1.52 µM (active) in [6]. The Potency in [14] is 13.6 µM (active); in test [7], 6.79 µM (active); in [8], 0.96 µM (active); in [19], 3030 nM (active); in test [9], 19.1 µM (active); in test [15] it was 7.62 µM (active). The Potency is 6.05 µM (active) in test [10]; 48.1 µM (active) in [11]; 38.2 µM (active) in test [17]; 9.59 µM (active) in [18]; 3400 nM (active) in test [12]; 21.5 µM (active) in test [20].
In the case of `O=C(Nc1nnc(-c2ccco2)o1)c1cc(-c2ccccc2)nc2ccccc12`, the Potency in test [1] is 20.9 µM (active); in test [2], 14.8 µM (active); in [3], 23500 nM (active); in test [4], 18.7 µM (active); in [5], 18.7 µM (active); in [6], 16.6 µM (active). For the same compound, the Potency in test [14] is 20.9 µM (active); in [8], 18.7 µM (active); in [19], 16600 nM (active); in test [9], 23.5 µM (active); in test [15] it was 18.7 µM (active); in [10] it was 16.6 µM (active). Also, in [16], the Potency is 23.5 µM (active).
Regarding `CN(C)CC(=O)N1CCC(c2ccc(NC(=O)c3ncc(C#N)[nH]3)c(C3=CCCCC3)c2)CC1`, the Potency entry in [1], in [2] and in [9] was “inactive” in each case. In addition, the Potency was 2350 nM (active) in test [3]; 20900 nM (active) in [13]; 5.26 µM (active) in test [5]; 14.8 µM (active) in test [6]; 18.7 µM (active) in test [7]; 23.5 µM (active) in test [8]. In addition, the Potency in test [15] was 5.26 µM (active); in test [10] it was 13.2 µM (active); in test [18], 5.26 µM (active); in test [12], 16600 nM (active).
On to `Cn1cc(CNCC2CCN(c3ncc(C(=O)NO)cn3)CC2)c2ccccc21`, for which the Potency in test [1] was 0.105 µM (active); in [2], 0.0418 µM (active); in [3] it was 16.6 nM (active); in test [4] it was 0.132 µM (active); in [5] it was 0.0743 µM (active); in test [6], 0.001 µM (active). Besides, the Potency in test [14] is 0.0296 µM (active); in test [7], 0.0332 µM (active); in [19] it was 16.6 nM (active); in test [9], 0.0235 µM (active); in test [15] it was 0.0372 µM (active); in test [10], 0.0296 µM (active). In addition, the Potency is 0.0166 µM (active) in test [11]; 0.0418 µM (active) in [17]; 0.0132 µM (active) in test [18]; 20.9 nM (active) in test [12]; 0.105 µM (active) in test [20].
As to `Cn1cnc(=N)c2[nH]cnc21`, the Potency is 0.296 µM (active) in [1]; 0.132 µM (active) in test [2]; 23.5 nM (active) in [3]; 372 nM (active) in [13]; 1.05 µM (active) in test [4]; 0.0935 µM (active) in test [5]. The Potency is 0.0469 µM (active) in [6]; 0.166 µM (active) in test [14]; 0.235 µM (active) in [7]; 0.0743 µM (active) in test [8]; 59 nM (active) in [19]; 0.105 µM (active) in [9]. Also, the Potency in test [15] is 0.0935 µM (active); in [10] it was 0.0526 µM (active); in test [11], 0.132 µM (active); in test [17] it was 0.148 µM (active); in test [18], 0.0418 µM (active); in test [12], 132 nM (active). In addition, the Potency in test [20] was 0.743 µM (active).
In the case of `CCC[C@H]1C[C@H](C(=O)N[C@@H]([C@@H]2O[C@@H](SC)[C@@H](O)[C@@H](O)[C@@H]2O)[C@H](C)Cl)N(C)C1`, the Potency result in test [1], in test [2], in test [13], in test [7], in test [19] and in test [15] was “inactive” in each case. Moreover, the Potency result in test [10], in test [18], in [12] and in test [20] was “inactive” in each case. Moreover, the Potency in test [3] is 9.3 nM (active).
